For orientation: inhibition means the drop in the measured response relative to a control, in per cent.

Molecules are shown by their SMILES. This is one part of the list. A number with no mark means an inactive call. How the calls were made is not given here.

The target of this test is 5-hydroxytryptamine receptor 5A (Homo sapiens) (UniProt P47898). The experiment in a line: HTR5A inverse agonists, counter-screen for OPRM1-OPRD1 inverse agonist project, cell-based, luminescence (AID 504914).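 Further: 0% = cells with DMSO and 100% = no-cell wells with DMSO.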 As to conditions: HTR5A-expressing cells, inverse agonism, at 9.3 µM, hits give high values. In general terms: The purpose of a counterscreen is to sort out artefacts and off-target activity.
5-hydroxytryptamine receptor 5A (Homo sapiens), sequence (P47898 whole entry, looked up): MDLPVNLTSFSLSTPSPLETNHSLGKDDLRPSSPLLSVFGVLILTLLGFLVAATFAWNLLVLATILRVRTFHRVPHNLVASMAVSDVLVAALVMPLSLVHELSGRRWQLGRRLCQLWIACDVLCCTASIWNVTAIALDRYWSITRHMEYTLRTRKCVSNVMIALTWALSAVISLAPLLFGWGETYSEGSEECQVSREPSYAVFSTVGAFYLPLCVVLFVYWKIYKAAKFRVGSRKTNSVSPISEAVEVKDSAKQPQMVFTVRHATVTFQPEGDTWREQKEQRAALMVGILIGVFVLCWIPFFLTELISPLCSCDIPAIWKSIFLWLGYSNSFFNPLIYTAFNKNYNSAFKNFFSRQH
As to `Cc1cccc(N=Nc2c(O)[nH]c3ccc(F)cc23)c1`, the inhibition was 22.6%.

For the molecule `Cc1ccc(C(=O)CNc2ccc(F)cc2)cc1`, the inhibition is -0.52%.

As to `Cc1cccc2c1N(CC(=O)OC(C)C)C(=O)C2=O`, the inhibition is -14.5%.

Consider `CSCCC(NC(=O)COc1ccccc1)C(=O)OCC(=O)c1cc2ccccc2o1` (stereo unspecified), for which the inhibition is 12%.

For the molecule `Cc1ccc2c(c1)C(O)(CC(=O)c1cccnc1)C(=O)N2` (stereo unspecified), the inhibition was 0%.

For `Cc1cccc(C)c1NC(=O)C(Cl)C(=O)c1ccccc1` (stereo unspecified), the inhibition was -75.6%.

As for `Cc1ccc(NNC(=O)c2cccs2)cc1Cl`, the inhibition is -15%.

Turning to `O=C1C(=O)N(c2ccccc2)c2ccccc21`, the inhibition is 19%.

For the molecule `CN(c1ccccc1)S(=O)(=O)c1ccc(NC(=O)COc2ccccc2)cc1`, the inhibition was -4.8%.

Consider `Oc1ccc(N=Nc2nccs2)c(O)c1`, for which the inhibition is 23.3%.

For the molecule `N#CC1=C(N)C(C#N)(C#N)[C@H](c2ccsc2)[C@H]2COCC=C12`, the inhibition is -8.6%.

On to `O=C1C(=O)N(CC2COc3ccccc3O2)c2ccccc21` (stereo unspecified), for which the inhibition was 12%.

`COc1cc(NS(=O)(=O)c2ccc3ccccc3c2)c2ncccc2c1`: the inhibition was -111%.

For the molecule `CCOc1ccc(NC(=O)c2cccc3c2C(=O)N(CC2CCCO2)C3)cc1` (stereo unspecified), the inhibition is -4.42%.

Consider `C=CCn1c(N)c(C(=O)OCC(C)C)c2nc3ccccc3nc21`, for which the inhibition was 10.8%.

As to `Cc1cccc2c1N(CCOc1ccccc1)C(=O)C2=O`, the inhibition is 10.3%.

As to `O=C(CCl)NNc1cccc(Cl)n1`, the inhibition is 8.61%.

As for `O=[N+]([O-])/C=C/c1ccc2c(ccn2Cc2ccccc2)c1`, the inhibition was -16.4%.

As to `CCOC(=O)CN1C(=O)C(=O)c2cc(C)ccc21`, the inhibition is 12.5%.

As for `COC(=O)Cc1c(-c2[nH]c3ccccc3c2CC(=O)OC)[nH]c2ccccc12`, the inhibition was -66.2%.

As to `CC(C)OC(=O)CN1C(=O)C(=O)c2ccccc21`, the inhibition was 4.72%.

Consider `CCOC(=O)CN1C(=O)C(O)(CC(=O)c2ccccn2)c2ccccc21` (stereo unspecified), for which the inhibition was 10.2%.

As to `Cc1ccc(NC2(C#N)C(=O)Nc3ccccc32)cc1` (stereo unspecified), the inhibition is -97.2%.

On to `CN(C)/C=C1/Nc2ccccc2C1=O`, for which the inhibition was 5.59%.

Turning to `CCCCC(=O)NNC(=S)NC(=O)C(c1ccccc1)c1ccccc1`, the inhibition is -76%.

For the molecule `CN(O)C(=S)c1ccccc1`, the inhibition was 26.7%.

For the origin of these results see PubChem BioAssay AID504914 (The Scripps Research Institute Molecular Screening Center, 2011).
